Screening data from PubChem.
An excerpt weighted towards active compounds, which were near 15% of everything screened.
DT40 TDP1 no CPT – qHTS for Inhibitors of human tyrosyl-DNA phosphodiesterase 1 (TDP1): qHTS in cells in absence of CPT. Potency, µM (titrated, usually from 46.2 µM), inactives show at the highest dose activity change, negative = growth inhibition, actives largely listed as inhibitors. 420,000 compounds, 15% hits. AID 686978, 2013. DT40 Tdp1-/- hTDP1 cells, no CPT, ATP luminescence, 48 h; note: nearly all actives have a fitted effect of over 55% in size
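DT40 Tdp1-/-;hTDP1 cells, no CPT (DMSO vehicle only), 400 cells/well; compounds pin-transferred; ≥48 hr, 37 °C; CellTiter-Glo 30 min RT dark, luminescence read.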
DT40 TDP1 CPT – DT40-hTDP1 cell growth loss with CPT; chicken DT40 Tdp1-/-;hTDP1 cells + 20 nM CPT, ATP luminescence, 48 h; AID 686979; 420,000 compounds, 12% hits; Potency, µM (top dose mostly 46.2 µM), for inactives: top-dose activity change, negative = growth inhibition, most hits filed as inhibitors; note: nearly all actives have a fitted effect of over 55% in size
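Chicken DT40 Tdp1-/- cells complemented with human TDP1, 400 cells/well, exposed to compounds plus 20 nM camptothecin for at least 48 h at 37 C; viability read as ATP content by CellTiter-Glo luminescence.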
12-LOX inh – blocks human arachidonate 12S-lipoxygenase; 580,000 compounds, 1.1% hits; P18054; Potency, µM (titrated, usually from 108 µM), inactives show top-dose activity change, negative = inhibition, actives largely listed as inhibitors; purified 12hLO, xylenol orange hydroperoxide absorbance
Target sequence (P18054 whole entry, looked up): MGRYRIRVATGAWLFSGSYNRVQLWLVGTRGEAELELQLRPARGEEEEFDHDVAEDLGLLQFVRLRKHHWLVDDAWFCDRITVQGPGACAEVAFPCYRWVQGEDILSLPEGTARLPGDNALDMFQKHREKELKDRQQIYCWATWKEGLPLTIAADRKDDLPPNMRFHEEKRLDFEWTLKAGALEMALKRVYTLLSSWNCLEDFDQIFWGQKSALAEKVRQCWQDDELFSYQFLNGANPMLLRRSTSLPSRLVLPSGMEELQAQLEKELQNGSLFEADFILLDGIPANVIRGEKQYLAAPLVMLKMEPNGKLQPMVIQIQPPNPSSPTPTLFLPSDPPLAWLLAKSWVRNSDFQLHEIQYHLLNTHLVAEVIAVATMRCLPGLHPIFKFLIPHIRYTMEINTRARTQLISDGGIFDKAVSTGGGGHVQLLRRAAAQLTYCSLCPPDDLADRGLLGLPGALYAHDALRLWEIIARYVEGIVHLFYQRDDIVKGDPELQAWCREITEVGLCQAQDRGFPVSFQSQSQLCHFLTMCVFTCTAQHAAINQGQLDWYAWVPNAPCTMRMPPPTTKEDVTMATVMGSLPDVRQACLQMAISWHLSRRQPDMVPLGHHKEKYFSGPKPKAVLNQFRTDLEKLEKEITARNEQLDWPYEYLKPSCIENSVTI
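Purified human 12hLO at 150 nM in 25 mM Hepes, 0.01% Triton X-100, pH 7.0, preincubated 15 min at room temperature with compound. Reaction started with 40 uM arachidonic acid, 30 min at room temperature. Hydroperoxide measured by Fe-xylenol orange, 573/405 nm absorbance ratio.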
ELG1 DNA repair – blocks ELG1-dependent DNA repair in HEK293T cells | HEK293T ELG1-luciferase reporter, luminescence, 16 h; DNA damage induced by 5-fluorouridine | Potency, µM (highest dose often 46.1 µM), inactives show at the highest dose activity change, negative = inhibition, actives largely listed as inhibitors | 330,000 compounds, 2.3% hits; note: nearly all actives have a fitted effect of over 55% in size
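Cells (2,000 per well) received 5-fluorouridine plus test compound or DMSO and were incubated 16 hr at 37 °C, 5% CO2. Luciferase activity was read by luminescence 30 min after ONE-Glo addition; signal suppression marked inhibition of damage-induced ELG1 function.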
RORg inh – ROR gamma (mouse) transcription inhibition | Drosophila S2 Gal4-RORgamma UAS-luciferase reporter, 20 h | Potency, µM (doses to about 53.6 µM), inactives show at the top dose activity change, negative = inhibition, most hits filed as inhibitors | 310,000 compounds, 5.4% hits; note: nearly all actives have a fitted effect of over 60% in size
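Schneider cells (Drosophila), stable Gal4 DBD–ROR gamma + UAS-luc; 1 hr cmpd preincubation; Cu2+ induction 700 uM final; 20 hr ambient; luminescence.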
VP16 counter – inhibits Gal4-VP16 luciferase reporter, ROR gamma counter-screen | Drosophila S2 Gal4-VP16 UAS-luciferase, luminescence, 20 h | Potency, µM (top dose mostly 53.6 µM), inactives show at the highest dose activity, negative = inhibition, actives largely listed as inhibitors | 310,000 compounds, 3.5% hits | AID 2546;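 note: Gal4-VP16 expression switched on by copper sulfate through the metallothionein promoter; nearly all actives have a fitted effect of over 50% in size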
* = called active by the depositor; [ ] = another dose, or the depositor's remark. Calls come from the whole dose curve; as a rule, active = well fitted curve in the direction sought with a large enough effect; inconclusive = small, poorly fitted or top-dose-only effect, or another doubt; inactive = no such curve, though single readings can be large; an effect the other way counts as inactive or inconclusive. % is set by controls: 0 for no effect and ±100 for the full control effect; potency is the fitted concentration of half-maximal effect.

How did O=C(NC(c1ccccc1)c1cc2ccccc2o1)C1CCOCC1 (configuration not stated) do in these assays?
12-LOX inh: -13%

What do the screens show for `COc1ccc(S(=O)(=O)N(C)C[C@H]2Oc3ccc(NC(=O)Nc4ccccc4)cc3C(=O)N([C@H](C)CO)C[C@@H]2C)cc1`?
DT40 TDP1 no CPT: inconclusive; DT40 TDP1 CPT: inconclusive; 12-LOX inh: -12%; ELG1 DNA repair: inconclusive

What do the screens show for `S=C(NCCc1ccccc1)NCC(c1ccco1)N1CCCCC1` (configuration not stated)?
DT40 TDP1 no CPT: 23µM*; DT40 TDP1 CPT: inconclusive; 12-LOX inh: inconclusive; ELG1 DNA repair: -15%; RORg inh: 10µM*; VP16 counter: inconclusive

How did Cc1ccc2c(c1)[C@@H]1[C@H](CO2)[C@H](c2ccccc2)[C@@]2(C)C(=O)N[C@H](C)C(=O)N12 do in these assays?
DT40 TDP1 no CPT: -11%; DT40 TDP1 CPT: -12%; 12-LOX inh: 5%; ELG1 DNA repair: -2%

How did CC1=C(C)/C(=N/OC(=O)c2cccc([N+](=O)[O-])c2)C=CC1=O do in these assays?
DT40 TDP1 no CPT: 21µM*; DT40 TDP1 CPT: 21µM*; ELG1 DNA repair: inconclusive; RORg inh: 3.5µM*; VP16 counter: 3.5µM*

Results for COc1ccc([C@H]2CC(=O)C=C(c3ccc4ccn(C)c4c3)C2)cc1 ?
DT40 TDP1 no CPT: 18µM*; DT40 TDP1 CPT: inconclusive; 12-LOX inh: 1%; ELG1 DNA repair: inconclusive

How did Cc1nnc(SCC(=O)N2CCC(c3noc4ccc(F)cc34)CC2)s1 do in these assays?
DT40 TDP1 no CPT: inconclusive; DT40 TDP1 CPT: inconclusive; 12-LOX inh: -20%; ELG1 DNA repair: inconclusive; RORg inh: 3%; VP16 counter: -2%

What do the screens show for `COc1ccc(-c2nnc(SCC(=O)Nc3ccc(C)cc3C)[nH]c2=O)cc1`?
12-LOX inh: 3%

Results for CCOC(=O)c1cnc2ccc(Cl)cc2c1Nc1ccccc1OC ?
12-LOX inh: -2%

How did C=CCNC(=O)/C(C#N)=C/c1c(N2CCN(c3ccc(OC)cc3)CC2)nc2c(C)cccn2c1=O do in these assays?
DT40 TDP1 no CPT: 13µM*; DT40 TDP1 CPT: inconclusive; 12-LOX inh: 3%; ELG1 DNA repair: inconclusive; RORg inh: 20%; VP16 counter: 1%

How did Cc1cccn2c(=O)c(/C=C(\C#N)c3nc4ccccc4n3C)c(Oc3ccc(Br)cc3)nc12 do in these assays?
DT40 TDP1 no CPT: 6.5µM*; DT40 TDP1 CPT: 10µM*; 12-LOX inh: -23%

What do the screens show for `CC1CCc2c(sc3nnn(Cc4ccccc4Cl)c(=O)c23)C1` (configuration not stated)?
DT40 TDP1 no CPT: 21µM*; DT40 TDP1 CPT: inconclusive; 12-LOX inh: -21%

What do the screens show for `OCC1(CNCc2ccc(F)cc2)C[C@@H](O)[C@@H](O)C1` (some centres not stated)?
12-LOX inh: 63%[176 µM]

Results for Cc1ccccc1CN1CCC(CN(Cc2cccnc2)C(=O)C2CC=CCC2)CC1 (configuration not stated) ?
12-LOX inh: 71%

What do the screens show for `COc1ccccc1C/C(N)=N/OC(=O)c1cccs1`?
DT40 TDP1 no CPT: inconclusive; DT40 TDP1 CPT: inconclusive; 12-LOX inh: -18%; ELG1 DNA repair: -1%; RORg inh: -3%; VP16 counter: 4%[10 µM]

Results for COC(=O)c1sccc1S(=O)(=O)N(CC(=O)Nc1cc(C)ccc1C)c1ccc(C)c(C)c1 ?
DT40 TDP1 no CPT: 21µM*; DT40 TDP1 CPT: 21µM*; 12-LOX inh: -15%

What do the screens show for `S=C(NCc1ccccc1)NCc1cccc(Cl)c1`?
DT40 TDP1 no CPT: 0%; DT40 TDP1 CPT: 1%; 12-LOX inh: inconclusive; ELG1 DNA repair: 12%; RORg inh: 10µM*; VP16 counter: inconclusive

Results for C#CCN1C(=O)S/C(=C\c2ccc(-c3ccc(Cl)c(C(=O)O)c3)o2)C1=O ?
DT40 TDP1 no CPT: -29%; DT40 TDP1 CPT: -29%; 12-LOX inh: -14%; ELG1 DNA repair: inconclusive; RORg inh: -10%[1.91 µM]; VP16 counter: 1.3µM*

How did CCN(CC)CCCN(C(=O)c1ccccc1F)c1nc(-c2ccc(OC)cc2)cs1 do in these assays?
DT40 TDP1 no CPT: inconclusive; DT40 TDP1 CPT: inconclusive; 12-LOX inh: -1%; ELG1 DNA repair: -28%; RORg inh: -2%; VP16 counter: -4%

Results for N#C/C(=C\c1ccc([N+](=O)[O-])o1)C(=O)NC1CCCCC1 ?
12-LOX inh: 16µM*

What do the screens show for `O=C(N/N=C/c1ccccc1Br)c1ccc(CSc2cccc3cccnc23)cc1`?
DT40 TDP1 no CPT: 0%; DT40 TDP1 CPT: -15%; 12-LOX inh: 0%; ELG1 DNA repair: 21µM*; RORg inh: -1%; VP16 counter: 1%

Results for Cc1ccc(CN2CCC(N3CCCC(C(=O)NCCc4ccccc4)C3)CC2)o1 (configuration not stated) ?
12-LOX inh: 1%

How did CCC1CN(C(=O)N2CCC(C(=O)NCc3ccc(F)cc3)CC2)c2ccccc2O1 (configuration not stated) do in these assays?
DT40 TDP1 no CPT: -14%; DT40 TDP1 CPT: -30%; 12-LOX inh: 23%; ELG1 DNA repair: -14%; RORg inh: 11%; VP16 counter: 4%

What do the screens show for `O=C(CSc1oc(-c2ccc(F)cc2)nc1S(=O)(=O)c1ccccc1)c1ccc(Cl)cc1`?
DT40 TDP1 no CPT: 9.2µM*; DT40 TDP1 CPT: 10µM*; 12-LOX inh: inconclusive

What do the screens show for `Cc1nnc(SCC(=O)Nc2sccc2C#N)s1`?
DT40 TDP1 no CPT: 5%; DT40 TDP1 CPT: 5%; 12-LOX inh: -2%; ELG1 DNA repair: 2%; RORg inh: -2%; VP16 counter: 8%

Results for CCOC(=O)/C=C(C)\C=C\c1c[nH]c2ccccc12 ?
DT40 TDP1 no CPT: 29µM*; DT40 TDP1 CPT: -6%; 12-LOX inh: inconclusive; ELG1 DNA repair: -9%; RORg inh: 25%; VP16 counter: -13%

How did COc1cc(OC)cc(-c2c(-c3cccs3)c3cc(-c4ccc5[nH]ccc5c4)ccc3n2C)c1 do in these assays?
DT40 TDP1 no CPT: inconclusive; DT40 TDP1 CPT: inconclusive; 12-LOX inh: 8%; ELG1 DNA repair: 1%

How did CCOC(=O)c1c(NC(=O)c2ccc(C)cc2)sc2c1CCCCC2 do in these assays?
DT40 TDP1 no CPT: 5%; DT40 TDP1 CPT: 10%; 12-LOX inh: -15%

Results for CC(C)Oc1nc2ccccc2nc1N1CCC(C(=O)NCc2ccccc2Cl)CC1 ?
12-LOX inh: -32%

What do the screens show for `C[C@@H]1CN([C@@H](C)CO)C(=O)c2cc(NC(=O)c3ccccc3)ccc2O[C@@H](C)CCCCO[C@@H]1CN(C)S(=O)(=O)c1ccc(F)cc1`?
DT40 TDP1 no CPT: 21µM*; DT40 TDP1 CPT: inconclusive; 12-LOX inh: -7%

Results for C[C@H](NC(=O)[C@H]1N2C(=O)c3ccccc3C2SC1(C)C)C(=O)NCc1ccc(F)cc1 (some centres not stated) ?
12-LOX inh: 14%

Results for COc1ccc(CNC(=O)C2CCC(=O)N(C3CCCCCC3)C2)c(OC)c1 (configuration not stated) ?
DT40 TDP1 no CPT: 8.2µM*; DT40 TDP1 CPT: 16µM*; 12-LOX inh: -7%
